An excerpt weighted towards active compounds, which were near 4.3% of everything screened.
DRD3 agonist: D3 dopamine receptor (human) agonism; D3R DiscoveRx beta-arrestin cells, luminescence, 90 min; 410,000 compounds, 0.58% hits; P35462; AID 652048; max activation, %; in the data active means max activation above about 30%
Target sequence (P35462 whole entry, looked up): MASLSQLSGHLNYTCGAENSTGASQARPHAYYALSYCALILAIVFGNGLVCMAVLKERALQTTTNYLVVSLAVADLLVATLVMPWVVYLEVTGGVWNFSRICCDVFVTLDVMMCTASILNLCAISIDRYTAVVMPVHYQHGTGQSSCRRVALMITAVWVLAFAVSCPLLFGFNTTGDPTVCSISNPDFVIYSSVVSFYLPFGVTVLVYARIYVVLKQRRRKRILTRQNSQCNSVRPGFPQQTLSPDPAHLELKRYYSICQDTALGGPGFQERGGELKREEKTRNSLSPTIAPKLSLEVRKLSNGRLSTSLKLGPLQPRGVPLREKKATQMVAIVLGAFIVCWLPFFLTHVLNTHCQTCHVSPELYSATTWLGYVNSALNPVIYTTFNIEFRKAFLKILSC
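Agonist mode: compounds and dopamine controls were applied to plated cells for 90 min at 37 degrees C after an overnight attachment at 1500 cells/well. Luminescent read-out followed 30 - 60 minutes at room temperature with DiscoveRx detection reagent.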
GLP-1R inv ag: GLP-1 receptor (human) inverse agonism | 410,000 compounds, 1.6% hits | P43220 | HEK293 GLP-1R CRE-luciferase, luminescence, 24 h; GLP-1R form is constitutively active | Potency, µM (top dose mostly 38.3 µM), usual class: inhibitors; further: nearly all actives have a fitted effect of over 55% in size
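Readout was luciferase luminescence, measured 12 min after detection reagent at room temperature. Beforehand, GLP-1R reporter HEK293 cells had sat 12 h, then received compounds for 24 hr at 37 deg C.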
GLP1R ag: activates the human GLP-1 receptor | P43220 | HEK293 GLP-1R CRE-luciferase, luminescence, 4-6 h; cells express a hypersensitive GLP-1R form | Potency, µM (highest dose often 45.6 µM), usual class: activators | 380,000 compounds, 0.007% hits | AID 624172
D3 antag: blocks the human D3 dopamine receptor | AID 652054 | D3R cells, DiscoveRx beta-arrestin luminescence, antagonist mode; active compounds read low | max response, negative = inhibition, % | P35462 | 360,000 compounds, 2.5% hits; in the data active means max response below about -50%; inconclusive means no clear call, values can overlap the other calls
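Cells expressing the human receptor were seeded at 1500 cells/well, incubated overnight at 37 degrees C in 5% CO2, then exposed to library compounds with dopamine controls for 90 minutes at 37 degrees C before luminescent detection.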
A number is an active result; 0 = inactive; ? = inconclusive; - = no result shown; ! = not active in a repeat. Unless noted, the call rests on the fitted dose curve; in most records, active means well fitted curve in the direction sought with a large enough effect; inconclusive means small, poorly fitted or top-dose-only effect, or another doubt; inactive means no such curve, though single readings can be large; an effect the other way counts as inactive or inconclusive.

SMILES	DRD3 agonist	GLP-1R inv ag	GLP1R ag	D3 antag
OC(CN1CC=C(c2ccccc2)CC1)c1ccccc1 (stereo not drawn)	0	0	0	0
Fc1ccc2c(c1)nnn2C1CCN(Cc2nnnn2C2CCCCC2)CC1	0	0	0	-58
OC[C@@H](O)[C@H]1O[C@@H]2OC(C(Cl)(Cl)Cl)O[C@H]2[C@H]1O (stereo partly drawn)	-	-	0	-
Cc1ccc2c(c1)[C@]13CCCC[C@@H]1[C@@H](C2)N(C)CC3	-	-	0	-
c1ccc(C2CN3CCC2CC3)cc1 (stereo not drawn)	0	0	0	0
Clc1ccccc1CN1CCN(c2cccc3[nH]ccc23)CC1	0	0	0	-80
CC1=CC2/C=C(\C)CCC(O)C(O)/C=C/C(=O)C23C(=O)NC(CC(C)C)C3C1C (stereo not drawn)	0	?	0	-73.9
FC(F)(F)c1ccc2c(c1)nnn2C1CCN(Cc2nnnn2Cc2ccccc2)CC1	0	?	0	?
CC1CN(C(=O)c2ccc(S(=O)(=O)Nc3ccccc3F)cc2)CC(C)O1 (stereo not drawn)	0	0	0	0
Nc1ccc(N2CCN(Cc3ccccc3Cl)CC2)c(Cl)c1	0	?	0	-57
COC(=O)C1=C(c2ccc(F)cc2OCc2ccccc2)C[C@@H]2CC[C@H]1N2C(=O)NCCc1ccc(F)cc1	0	7.1µM	0	0
Cc1ccc(CC(=O)N2CCN(Cc3ccccc3)CC2)cc1	0	0	0	0
COc1ccc2c(c1)CCc1c(C(=O)Nc3c(C)nn(Cc4ccccc4C)c3C)noc1-2	0	10µM	-	-
COc1ccc2[nH]cc(CCN=C(NC(=O)c3ccccc3OC)Nc3nc(C)cc(C)n3)c2c1	0	?	0	-
OC(Cc1ccccc1)(c1ccccc1)C1CN2CCC1CC2 (stereo not drawn)	0	?	0	0
O=C1C2C3CCC(C3)C2C(=O)N1c1ccc(OS(=O)(=O)c2ccccc2)cc1 (stereo not drawn)	0	3.2µM	0	0
CN1C2CCC1CC(OC(=O)c1cccc(O)c1)C2 (stereo not drawn)	0	?	0	0
C=C[C@H]1CN2CC[C@H]1C[C@H]2[C@H](OC(=O)OCC)c1ccnc2ccc(OC)cc12	0	-	-	-
COc1ccccc1N1CCN(Cc2c(F)cccc2F)CC1	0	0	0	-69
C=CCc1ccccc1OCCn1c(C2CC(=O)N(Cc3ccc(F)cc3)C2)nc2ccccc21 (stereo not drawn)	0	?	-	-
CCn1nc(-c2cccs2)nc2c(=O)n(C)c(=O)nc1-2	0	2.82µM	0	-80.5
COC(=O)C1=C(c2ccc(F)cc2OCc2ccccc2)C[C@@H]2CC[C@H]1N2C(=O)NCCOc1ccccc1	0	?	0	0
c1ccc2c(CN3CCCCCCC3)c[nH]c2c1	0	0	0	0
COc1ccccc1N1CCN(Cc2ccccc2Cl)CC1	0	0	0	-88
Oc1ccc2c3c1O[C@H]1[C@@H](O)C=C[C@H]4[C@H](C2)NCC[C@@]341	0	-	-	-
SMILES	DRD3 agonist	GLP-1R inv ag	GLP1R ag	D3 antag
COC(=O)C1=C(c2ccc(F)cc2OCc2ccccc2)C[C@@H]2CC[C@H]1N2C(=O)NCc1cccc(C(F)(F)F)c1	0	5.6µM	0	0
C[C@@H]1C[C@@H]([C@H](O)CC2CC(=O)NC(=O)C2)C(=O)[C@@H](C)C1	0	0.794µM	0	0
COc1cc(/C=N/NC(=O)c2cnccn2)cc(OC)c1OC	0	0	0	0
COC(=O)C1=C(c2cccc(OCc3ccccc3)c2)C[C@@H]2CC[C@H]1N2C(=O)NCc1ccccc1C(F)(F)F	0	4µM	0	?
COC(=O)C1=C(c2ccc(F)cc2OCc2ccccc2)C[C@@H]2CC[C@H]1N2C(=O)NCc1ccc(N(C)C)cc1	0	10µM	0	0
COc1ccccc1N1CCN(Cc2ccc(Br)cc2)CC1	0	10µM	0	-110
COc1ccc(Br)cc1CN1CCN(C(=O)Cc2ccccc2)CC1	0	?	0	0
CCOc1ccc(C2(C#N)CC[N+](C)(C)CC2)cc1	0	0	0	-50.7
COc1cc(C=C2C(=O)NC(=O)NC2=O)ccc1OCc1ccc([N+](=O)[O-])cc1	0	0	0	0
Cc1ccc(C(=O)Nc2nc3ccccc3[nH]2)cc1	0	1.26µM	0	0
OC(c1ccccc1)(c1ccc(Cl)cc1)C1CN2CCC1CC2 (stereo not drawn)	0	1.58µM	0	0
O=C(Nc1nc2ccccc2n1CCN1CCCC1)c1ccc(Cl)cc1	0	?	0	0
CCC(C)N1CCN(C(=O)Cc2ccccc2)CC1 (stereo not drawn)	0	0	0	-65
CCOC(=O)[C@]12Cc3cc(C)ccc3[C@H]1N(C1CCCCC1)C(=O)c1cc(OC)ccc12	0	?	0	-64.3
COC(=O)C1=C(c2ccccc2OCc2ccccc2)C[C@@H]2CC[C@H]1N2C	0	?	0	0
CC(C)=CCN1CC[C@]2(C)c3cc(O)ccc3C[C@H]1[C@H]2C	0	-	-	-
CC(Oc1ccccc1)C(=O)Nc1ccc(C(=O)OCc2cc(=O)n3nc(C4CC4)sc3n2)cc1 (stereo not drawn)	0	?	-	-
COc1cc(/C=C(/C)[N+](=O)[O-])ccc1OCc1ccccc1Cl	0	7.1µM	0	?
C=CC[C@]1(O)CC[C@H]2[C@@H]3CCC4=CC(=O)CCC4=C3C=C[C@@]21C	0	-	-	-
COC(=O)C1=C(c2ccc(F)cc2OCc2ccccc2)C[C@@H]2CC[C@H]1N2C	0	?	0	-56
CCCCCN1C(=O)c2ccccc2[C@@]2(C(=O)OCC)Cc3cc(OC)ccc3[C@@H]12	0	8.91µM	0	0
c1ccc2c(CN3CCN(C4CCCCC4)CC3)c[nH]c2c1	0	?	0	-67.5
CN1C(=O)C(=Cc2ccccc2OS(=O)(=O)c2ccccc2)C(=O)N(C)C1=O	0	0	0	0
Fc1ccc2c(c1)nnn2C1CCN(Cc2c(Cl)cccc2Cl)CC1	0	?	0	0
CN1CCN(c2ccc([N+](=O)[O-])c(NCc3ccco3)c2)CC1	0	?	0	-74.7
SMILES	DRD3 agonist	GLP-1R inv ag	GLP1R ag	D3 antag
COc1ccccc1CN1CCNCC1	0	0	0	0
COc1ccc(C2(C#N)CC[N+](C)(C)CC2)cc1	0	0	0	0
COc1ccccc1N1CCN(Cc2ccccc2F)CC1	0	0	0	-92
CCOc1ccc(NC(=O)C2C(C(=O)O)C3(Cl)C(Cl)=C(Cl)C2(Cl)C3(Cl)Cl)cc1 (stereo not drawn)	0	?	0	0
CCC/C=C/C=C/C(=O)O[C@H]1/C(=C/C(=O)OC)C[C@H]2C[C@H]([C@@H](C)O)OC(=O)C[C@H](O)C[C@@H]3C[C@H](OC(C)=O)C(C)(C)[C@](O)(C[C@@H]4C/C(=C/C(=O)OC)C[C@H](/C=C/C(C)(C)[C@]1(O)O2)O4)O3	0	-	-	-
COc1ccc(NC(=O)c2c(C)nn(Cc3ccccc3Cl)c2Cl)cc1Cl	0	0	0	0
COC(=O)C1=C(c2ccccc2OCc2ccccc2)C[C@@H]2CC[C@H]1N2C(=O)NCc1ccc(N(C)C)cc1	0	?	0	0
OC(c1ccccc1)(c1ccccc1)C1CN2CCC1CC2 (stereo not drawn)	0	0	0	-70.0
O=c1[nH]c(=S)n(CCC2=CCCCC2)c(O)c1/C=N/Nc1ccccc1	0	4.47µM	0	0

Screening results as filed in PubChem BioAssay.
